For assay [1], the target named is Death-associated protein kinase 1 (Homo sapiens) (UniProt P53355). The following applies: at 10 µM.
Assay [2] deals with Death-associated protein kinase 2 (Homo sapiens) (UniProt Q9UIK4). Particulars: at 1 µM.
Assay [3] shares this target. The following applies: at 10 µM.
Assay [4] concerns the target T1, Serine/threonine-protein kinase DCLK2 (Homo sapiens) (UniProt Q8N568).
T1 sequence (whole entry): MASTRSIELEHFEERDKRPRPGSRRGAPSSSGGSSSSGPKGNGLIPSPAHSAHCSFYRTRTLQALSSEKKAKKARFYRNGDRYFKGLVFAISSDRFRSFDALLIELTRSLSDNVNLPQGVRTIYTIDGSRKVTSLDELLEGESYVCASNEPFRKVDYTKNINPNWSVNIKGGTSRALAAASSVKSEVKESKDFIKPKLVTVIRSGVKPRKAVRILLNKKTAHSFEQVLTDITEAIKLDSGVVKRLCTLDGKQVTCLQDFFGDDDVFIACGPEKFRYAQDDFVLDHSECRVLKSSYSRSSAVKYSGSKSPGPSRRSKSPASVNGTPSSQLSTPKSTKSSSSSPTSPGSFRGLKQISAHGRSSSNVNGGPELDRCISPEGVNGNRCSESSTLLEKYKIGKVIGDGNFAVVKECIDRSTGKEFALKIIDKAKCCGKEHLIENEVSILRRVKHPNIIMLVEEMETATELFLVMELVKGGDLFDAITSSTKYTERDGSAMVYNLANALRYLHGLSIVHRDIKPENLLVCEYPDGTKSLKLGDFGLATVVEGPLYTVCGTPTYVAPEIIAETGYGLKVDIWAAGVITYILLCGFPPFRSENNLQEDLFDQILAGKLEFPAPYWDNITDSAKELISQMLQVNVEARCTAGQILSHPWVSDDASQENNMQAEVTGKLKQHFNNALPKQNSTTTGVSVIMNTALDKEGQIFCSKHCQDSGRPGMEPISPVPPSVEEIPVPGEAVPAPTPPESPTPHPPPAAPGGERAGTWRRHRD
Particulars: at 1 µM.

For assay [5], the target named is T1, Serine/threonine-protein kinase DCLK2 (Homo sapiens). Particulars: at 10 µM.
For assay [6], the target named is T2, Discoidin domain-containing receptor 2 (Homo sapiens) (UniProt Q16832).
T2 sequence (whole entry): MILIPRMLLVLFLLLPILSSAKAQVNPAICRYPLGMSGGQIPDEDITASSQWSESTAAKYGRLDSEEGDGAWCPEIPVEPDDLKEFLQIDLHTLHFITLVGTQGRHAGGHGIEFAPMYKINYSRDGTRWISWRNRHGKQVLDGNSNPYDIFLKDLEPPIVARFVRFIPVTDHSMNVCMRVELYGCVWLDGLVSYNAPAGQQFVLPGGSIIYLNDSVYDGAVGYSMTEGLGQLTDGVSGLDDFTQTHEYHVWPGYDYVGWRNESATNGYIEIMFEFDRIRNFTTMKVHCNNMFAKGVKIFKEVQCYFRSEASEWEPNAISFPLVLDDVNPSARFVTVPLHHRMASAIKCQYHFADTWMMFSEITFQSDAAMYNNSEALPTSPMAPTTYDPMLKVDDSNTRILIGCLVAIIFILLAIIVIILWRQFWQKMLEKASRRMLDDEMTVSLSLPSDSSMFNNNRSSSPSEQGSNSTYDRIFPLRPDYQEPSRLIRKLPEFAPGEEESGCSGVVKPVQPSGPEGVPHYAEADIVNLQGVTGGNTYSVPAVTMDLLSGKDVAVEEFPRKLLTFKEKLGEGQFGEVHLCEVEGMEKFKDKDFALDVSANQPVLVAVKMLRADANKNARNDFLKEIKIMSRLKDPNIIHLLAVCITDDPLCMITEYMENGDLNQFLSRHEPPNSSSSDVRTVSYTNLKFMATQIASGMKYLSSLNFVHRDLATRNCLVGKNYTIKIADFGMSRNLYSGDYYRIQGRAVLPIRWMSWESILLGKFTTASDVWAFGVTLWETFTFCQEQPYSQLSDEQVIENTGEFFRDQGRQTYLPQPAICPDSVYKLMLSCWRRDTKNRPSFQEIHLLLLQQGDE
The following applies: at 1 µM.

The target in assay [7] is T2, Discoidin domain-containing receptor 2 (Homo sapiens). Particulars: at 10 µM.
The target of assay [8] is T3, Myotonin-protein kinase (Homo sapiens) (UniProt Q09013).
T3 sequence (whole entry): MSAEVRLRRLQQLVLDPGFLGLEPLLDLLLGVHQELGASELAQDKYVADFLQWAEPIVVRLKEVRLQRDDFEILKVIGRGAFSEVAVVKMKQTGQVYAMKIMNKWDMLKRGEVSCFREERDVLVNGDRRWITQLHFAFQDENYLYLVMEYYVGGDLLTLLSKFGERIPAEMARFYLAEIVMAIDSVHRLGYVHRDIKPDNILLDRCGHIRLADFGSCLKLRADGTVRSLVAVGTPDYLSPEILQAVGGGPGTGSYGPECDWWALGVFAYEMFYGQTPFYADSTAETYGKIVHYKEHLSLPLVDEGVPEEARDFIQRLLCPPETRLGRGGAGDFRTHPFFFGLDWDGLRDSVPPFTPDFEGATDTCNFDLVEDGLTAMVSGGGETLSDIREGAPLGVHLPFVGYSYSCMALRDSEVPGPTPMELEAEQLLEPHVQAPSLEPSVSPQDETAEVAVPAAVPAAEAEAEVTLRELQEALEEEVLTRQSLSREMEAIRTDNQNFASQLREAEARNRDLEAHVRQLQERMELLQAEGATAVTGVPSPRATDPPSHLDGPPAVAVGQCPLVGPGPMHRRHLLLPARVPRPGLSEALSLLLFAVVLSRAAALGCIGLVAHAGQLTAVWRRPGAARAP
The following applies: at 1 µM.

Assay [9] concerns the target T3, Myotonin-protein kinase (Homo sapiens). Particulars: at 10 µM.
Assay [10] addresses T4, Dual specificity tyrosine-phosphorylation-regulated kinase 2 (Homo sapiens) (UniProt Q92630).
T4 sequence (whole entry): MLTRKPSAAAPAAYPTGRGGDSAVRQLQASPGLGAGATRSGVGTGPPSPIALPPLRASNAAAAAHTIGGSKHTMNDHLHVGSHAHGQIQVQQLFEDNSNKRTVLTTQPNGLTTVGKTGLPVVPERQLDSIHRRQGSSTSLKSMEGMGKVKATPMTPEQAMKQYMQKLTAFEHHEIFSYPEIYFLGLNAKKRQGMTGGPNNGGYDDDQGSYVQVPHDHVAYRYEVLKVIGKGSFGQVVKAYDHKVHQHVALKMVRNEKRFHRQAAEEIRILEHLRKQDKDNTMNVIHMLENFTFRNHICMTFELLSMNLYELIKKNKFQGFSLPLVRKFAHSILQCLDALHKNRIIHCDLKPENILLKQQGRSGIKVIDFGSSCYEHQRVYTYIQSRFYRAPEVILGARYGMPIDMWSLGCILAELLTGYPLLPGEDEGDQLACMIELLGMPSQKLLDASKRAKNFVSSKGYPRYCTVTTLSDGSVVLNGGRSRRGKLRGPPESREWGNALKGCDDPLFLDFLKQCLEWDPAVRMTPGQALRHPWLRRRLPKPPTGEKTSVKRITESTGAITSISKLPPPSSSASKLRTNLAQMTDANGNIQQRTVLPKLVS
The following applies: at 1 µM.

Assay [11] addresses T4, Dual specificity tyrosine-phosphorylation-regulated kinase 2 (Homo sapiens). Particulars: at 10 µM.
Assay [12] deals with T5, Ephrin type-A receptor 1 (Homo sapiens) (UniProt P21709).
T5 sequence (whole entry): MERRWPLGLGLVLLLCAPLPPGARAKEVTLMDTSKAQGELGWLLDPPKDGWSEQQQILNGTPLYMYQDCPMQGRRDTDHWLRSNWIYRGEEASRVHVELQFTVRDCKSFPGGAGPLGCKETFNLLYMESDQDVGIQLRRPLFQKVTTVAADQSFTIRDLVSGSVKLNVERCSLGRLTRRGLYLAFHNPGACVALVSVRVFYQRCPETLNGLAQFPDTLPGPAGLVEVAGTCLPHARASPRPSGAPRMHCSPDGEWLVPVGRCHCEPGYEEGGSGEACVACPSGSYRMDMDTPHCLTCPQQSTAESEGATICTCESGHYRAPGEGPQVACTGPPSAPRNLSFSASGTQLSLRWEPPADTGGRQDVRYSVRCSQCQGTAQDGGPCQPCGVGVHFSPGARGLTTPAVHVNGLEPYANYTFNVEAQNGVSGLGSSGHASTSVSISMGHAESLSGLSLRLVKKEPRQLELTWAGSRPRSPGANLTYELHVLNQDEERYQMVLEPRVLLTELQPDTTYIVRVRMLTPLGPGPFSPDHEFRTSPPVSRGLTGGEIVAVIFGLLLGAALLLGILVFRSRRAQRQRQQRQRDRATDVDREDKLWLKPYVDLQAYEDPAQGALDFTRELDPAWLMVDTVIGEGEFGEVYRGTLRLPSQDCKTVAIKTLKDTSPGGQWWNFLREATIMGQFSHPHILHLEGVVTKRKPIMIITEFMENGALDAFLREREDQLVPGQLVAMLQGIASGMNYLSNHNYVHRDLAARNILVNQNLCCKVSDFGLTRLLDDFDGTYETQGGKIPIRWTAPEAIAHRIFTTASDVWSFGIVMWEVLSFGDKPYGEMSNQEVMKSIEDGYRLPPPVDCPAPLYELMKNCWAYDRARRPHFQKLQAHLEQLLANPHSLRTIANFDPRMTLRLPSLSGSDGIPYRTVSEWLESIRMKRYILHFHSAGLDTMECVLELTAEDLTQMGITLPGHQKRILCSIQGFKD
The following applies: at 1 µM.

The target of assay [13] is T5, Ephrin type-A receptor 1 (Homo sapiens). Particulars: at 10 µM.
Assay [14] concerns the target Ephrin type-A receptor 2 (Homo sapiens) (UniProt P29317). The following applies: at 1 µM.
The target is the same in assay [15]. Particulars: at 10 µM.
Assay [16] deals with T6, Ephrin type-A receptor 3 (Homo sapiens) (UniProt P29320).
T6 sequence (whole entry): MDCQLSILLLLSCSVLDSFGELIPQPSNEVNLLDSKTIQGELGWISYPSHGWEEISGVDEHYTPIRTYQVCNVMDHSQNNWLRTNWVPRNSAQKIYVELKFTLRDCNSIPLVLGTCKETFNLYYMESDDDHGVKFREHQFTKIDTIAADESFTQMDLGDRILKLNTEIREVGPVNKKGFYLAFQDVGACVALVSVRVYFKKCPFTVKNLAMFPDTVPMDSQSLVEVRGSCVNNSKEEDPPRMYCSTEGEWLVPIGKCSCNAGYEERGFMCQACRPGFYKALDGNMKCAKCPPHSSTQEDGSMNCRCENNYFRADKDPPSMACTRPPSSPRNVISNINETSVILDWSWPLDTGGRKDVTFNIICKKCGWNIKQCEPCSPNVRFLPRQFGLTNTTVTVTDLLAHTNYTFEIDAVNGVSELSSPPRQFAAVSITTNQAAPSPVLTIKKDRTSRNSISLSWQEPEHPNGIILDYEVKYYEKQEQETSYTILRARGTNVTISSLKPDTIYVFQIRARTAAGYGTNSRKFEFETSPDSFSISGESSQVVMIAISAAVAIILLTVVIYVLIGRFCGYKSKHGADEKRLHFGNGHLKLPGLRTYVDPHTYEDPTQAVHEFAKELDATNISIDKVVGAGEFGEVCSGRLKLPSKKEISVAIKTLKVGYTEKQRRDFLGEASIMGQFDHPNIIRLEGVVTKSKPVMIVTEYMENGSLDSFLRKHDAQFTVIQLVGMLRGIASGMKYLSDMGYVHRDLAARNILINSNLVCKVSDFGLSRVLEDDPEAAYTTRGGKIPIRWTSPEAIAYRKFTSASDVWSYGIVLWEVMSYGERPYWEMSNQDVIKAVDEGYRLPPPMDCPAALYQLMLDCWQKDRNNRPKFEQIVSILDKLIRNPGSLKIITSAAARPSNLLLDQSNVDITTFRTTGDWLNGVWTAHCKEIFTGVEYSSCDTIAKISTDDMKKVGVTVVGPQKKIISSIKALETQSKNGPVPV
The following applies: at 1 µM.

SMILES strings stand for the structures.

Sequence of Death-associated protein kinase 2 (Homo sapiens) (Q9UIK4 whole entry, looked up): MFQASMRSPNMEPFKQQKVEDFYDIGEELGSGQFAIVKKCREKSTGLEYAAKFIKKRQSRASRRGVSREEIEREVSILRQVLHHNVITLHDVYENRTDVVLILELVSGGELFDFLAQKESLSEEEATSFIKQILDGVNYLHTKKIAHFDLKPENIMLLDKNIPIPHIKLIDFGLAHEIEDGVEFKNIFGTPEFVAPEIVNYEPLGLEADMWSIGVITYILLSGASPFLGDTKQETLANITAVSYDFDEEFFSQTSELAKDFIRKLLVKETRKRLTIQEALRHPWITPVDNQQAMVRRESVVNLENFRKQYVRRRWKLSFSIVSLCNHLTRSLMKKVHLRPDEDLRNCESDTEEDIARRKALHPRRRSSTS
Sequence of Ephrin type-A receptor 2 (Homo sapiens) (P29317 whole entry): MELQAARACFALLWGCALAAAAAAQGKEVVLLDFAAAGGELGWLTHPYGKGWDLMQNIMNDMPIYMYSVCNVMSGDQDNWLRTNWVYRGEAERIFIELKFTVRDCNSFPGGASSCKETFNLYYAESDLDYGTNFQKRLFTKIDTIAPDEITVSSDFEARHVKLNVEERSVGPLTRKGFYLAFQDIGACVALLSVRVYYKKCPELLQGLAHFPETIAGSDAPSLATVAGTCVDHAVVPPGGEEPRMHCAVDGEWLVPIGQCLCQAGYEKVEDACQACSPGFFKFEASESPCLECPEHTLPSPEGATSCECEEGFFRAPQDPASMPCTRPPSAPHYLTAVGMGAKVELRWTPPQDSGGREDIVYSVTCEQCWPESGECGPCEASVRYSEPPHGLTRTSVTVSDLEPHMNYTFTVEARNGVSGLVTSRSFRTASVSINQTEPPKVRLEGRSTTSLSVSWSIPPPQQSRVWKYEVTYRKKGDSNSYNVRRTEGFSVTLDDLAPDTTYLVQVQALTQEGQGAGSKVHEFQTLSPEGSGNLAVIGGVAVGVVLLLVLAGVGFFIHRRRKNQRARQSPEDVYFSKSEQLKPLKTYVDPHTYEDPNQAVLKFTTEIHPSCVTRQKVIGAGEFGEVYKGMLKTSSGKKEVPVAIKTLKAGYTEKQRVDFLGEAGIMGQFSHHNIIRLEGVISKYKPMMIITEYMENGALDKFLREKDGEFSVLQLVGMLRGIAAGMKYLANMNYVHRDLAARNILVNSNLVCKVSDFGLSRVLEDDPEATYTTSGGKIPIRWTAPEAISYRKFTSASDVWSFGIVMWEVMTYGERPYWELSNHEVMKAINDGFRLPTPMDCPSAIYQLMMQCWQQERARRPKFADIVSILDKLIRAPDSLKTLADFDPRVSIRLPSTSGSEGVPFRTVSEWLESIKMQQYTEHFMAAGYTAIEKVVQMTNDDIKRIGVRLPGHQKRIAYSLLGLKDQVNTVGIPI
Sequence of Death-associated protein kinase 1 (Homo sapiens) (P53355 whole entry, looked up): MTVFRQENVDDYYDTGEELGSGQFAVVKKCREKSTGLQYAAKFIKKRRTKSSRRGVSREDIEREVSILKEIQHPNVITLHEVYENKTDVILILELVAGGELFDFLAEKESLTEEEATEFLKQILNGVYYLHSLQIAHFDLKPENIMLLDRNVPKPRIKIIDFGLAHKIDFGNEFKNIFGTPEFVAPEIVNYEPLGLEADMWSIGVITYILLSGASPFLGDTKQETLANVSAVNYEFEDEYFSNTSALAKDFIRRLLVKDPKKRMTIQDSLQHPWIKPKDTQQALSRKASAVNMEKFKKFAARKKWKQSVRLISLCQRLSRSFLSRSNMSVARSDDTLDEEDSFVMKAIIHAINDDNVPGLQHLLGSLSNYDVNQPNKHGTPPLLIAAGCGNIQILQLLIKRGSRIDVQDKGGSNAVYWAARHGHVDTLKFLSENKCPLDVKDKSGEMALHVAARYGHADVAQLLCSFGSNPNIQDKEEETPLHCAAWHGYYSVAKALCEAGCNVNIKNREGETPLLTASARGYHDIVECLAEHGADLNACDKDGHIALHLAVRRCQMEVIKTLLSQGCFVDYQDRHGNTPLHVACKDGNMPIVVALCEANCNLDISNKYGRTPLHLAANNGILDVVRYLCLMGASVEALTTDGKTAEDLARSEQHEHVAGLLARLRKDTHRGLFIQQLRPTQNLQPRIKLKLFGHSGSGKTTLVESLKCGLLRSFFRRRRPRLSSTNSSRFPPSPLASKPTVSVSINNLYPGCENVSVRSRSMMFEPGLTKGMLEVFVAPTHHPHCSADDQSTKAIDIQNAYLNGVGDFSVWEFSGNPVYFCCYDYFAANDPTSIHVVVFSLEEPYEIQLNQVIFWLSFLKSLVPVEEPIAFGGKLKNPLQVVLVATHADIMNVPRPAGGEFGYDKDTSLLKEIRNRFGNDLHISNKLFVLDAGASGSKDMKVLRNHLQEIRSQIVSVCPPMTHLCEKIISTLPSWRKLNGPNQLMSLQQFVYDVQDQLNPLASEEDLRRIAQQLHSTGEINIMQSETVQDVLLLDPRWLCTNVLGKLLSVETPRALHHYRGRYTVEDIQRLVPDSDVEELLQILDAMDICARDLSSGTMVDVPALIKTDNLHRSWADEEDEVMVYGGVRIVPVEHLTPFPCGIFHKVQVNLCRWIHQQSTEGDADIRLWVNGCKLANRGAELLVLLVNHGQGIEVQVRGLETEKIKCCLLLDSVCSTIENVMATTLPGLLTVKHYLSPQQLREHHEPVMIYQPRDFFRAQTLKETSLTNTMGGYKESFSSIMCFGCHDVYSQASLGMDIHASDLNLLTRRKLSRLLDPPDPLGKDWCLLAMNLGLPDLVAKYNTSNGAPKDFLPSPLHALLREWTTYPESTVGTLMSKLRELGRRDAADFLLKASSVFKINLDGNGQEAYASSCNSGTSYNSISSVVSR

Regarding `CC(C)[C@H](CO)Nc1nc(Nc2cc(N)cc(Cl)c2)c2ncn(C(C)C)c2n1`, the residual activity in assay [1] came out at 80%; in [2], 99%; in [3], 97%; in assay [4], 94%; in [5] it was 95%; in assay [6], 95%. The residual activity in assay [7] was 88%; in assay [8], 87%; in [9], 90%; in assay [10], 94%; in [11] it was 74%; in assay [12], 95%. Moreover, the residual activity in [13] turned out to be 11%; in assay [14] it was 88%; in assay [15], 29%; in assay [16], 93%.
As for `CCCC(=O)Oc1ccc2[nH]c(C(=O)c3cc4ccccc4[nH]3)cc2c1`, the residual activity was found to be 68% in [1]; 95% in [2]; 104% in [3]; 82% in assay [4]; 93% in assay [5]; 101% in [7]. The residual activity amounted to 132% in assay [8]; 133% in assay [9]; 102% in assay [11]; 88% in assay [12]; 94% in assay [13]; 107% in assay [16].

Usually residual activity stands for the signal under treatment as a percentage of the control signal.

Values taken from ChEMBL document CHEMBL2218924, “A broad activity screen in support of a chemogenomic map for kinase signalling research and drug discovery” (Biochem J, 2013).
